# Source: PubChem BioAssay
# MITF primary: blocks human microphthalmia-associated transcription factor | O75030 | AlphaScreen MITF homodimerization, bead proximity signal | inhibition, % at 2.6 µM | 650,000 tested, 0.91% active | AID 1259374; in the data active = inhibition above about 50%;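 also: 0% = vehicle wells with protein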
# TEAD-YAP inh: TEAD-YAP interaction inhibition; HEK-TIYL cells, TEAD-Gal4/YAP UAS-luciferase luminescence; inhibition, % at 9.12 µM; 640,000 tested, 1.4% active; in the data active = inhibition above about 32%;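 also: 0% = median of test compound wells and 100% = reference inhibitor wells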
# FBW7 act: human FBW7 E3 ligase activation, primary screen; AlphaScreen FBW7–phospho-cyclin E peptide binding, activator screen; normalized activity (activation), % at 26.1 µM; Q969H0; 650,000 tested, 0.13% active; AID 1259310; in the data active = normalized activity above about 1.9%;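 also: purified mutant Fbw7 with reduced substrate affinity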
# GPR151 ag: human GPR151 activation; activation, % at 11.2 µM; AID 1508602; 650,000 tested, 1% active; PathHunter beta-arrestin GPR151 cells, luminescence; in the data active = activation above about 4.9%;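 also: 0% = median of compound wells and 100% = cells with positive control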
# Target sequence (Q8TDV0 whole entry, looked up): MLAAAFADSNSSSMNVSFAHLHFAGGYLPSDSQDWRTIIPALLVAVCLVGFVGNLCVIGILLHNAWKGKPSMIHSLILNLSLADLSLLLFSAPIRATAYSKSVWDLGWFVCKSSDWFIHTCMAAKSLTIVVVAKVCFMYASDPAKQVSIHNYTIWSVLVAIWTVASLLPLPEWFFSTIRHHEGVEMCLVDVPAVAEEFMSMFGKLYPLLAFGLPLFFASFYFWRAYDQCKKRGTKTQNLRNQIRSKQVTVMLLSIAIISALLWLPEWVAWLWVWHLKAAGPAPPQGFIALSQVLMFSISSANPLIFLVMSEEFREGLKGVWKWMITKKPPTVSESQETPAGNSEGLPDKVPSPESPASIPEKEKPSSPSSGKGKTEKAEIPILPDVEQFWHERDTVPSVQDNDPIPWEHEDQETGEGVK
# MITF inh conf: confirmation of human MITF inhibitors; 4,700 tested, 16% active; shares compounds with MITF primary; inhibition, % at 2.6 µM; AlphaScreen MITF homodimerization, biotin/His-MITF beads;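 active = inhibition above a cutoff derived from the DMSO control wells, cut at about 28% in these data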;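 also: 0% = MITF dimer wells with DMSO only; inhibitors lower the bead chemiluminescence by keeping MITF from dimerizing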
# AS interf DR: counter-screen: compounds optically interfering with AlphaScreen. shares compounds with MITF primary. AlphaScreen optical interference counterscreen, cell-free. IC50, µM. 480 tested, 6% active. AID 1259373; call rule not given here
# AlphaScreen intf2: optically interferes with AlphaScreen signal; shares compounds with MITF primary; LysRS AlphaScreen counterscreen, signal interference, triplicate; inhibition, % at 2.6 µM; 4,700 tested, 7.6% active;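 active = inhibition above a cutoff derived from the DMSO control wells, cut at about 30% in these data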
# The depositor's hits bear a star; nt = not tested or not shown; ! = not confirmed by another sample. Rows were chosen to be rich in hits. Some 3.4% of all compounds tested hit in one or more screens of this group.
SMILES,MITF primary,TEAD-YAP inh,FBW7 act,GPR151 ag,MITF inh conf,AlphaScreen intf2,others
COc1ccc(OCC(O)CN2CCCC2)cc1 (stereo not drawn),55.2*,-4.7,0.5,1.3,6.2,7.3,
CCOC(=O)c1c(NC(=O)CN2CCN(C)CC2)sc2c1CC(C)(C)NC2(C)C,53.4*,5.9,-0.3,0.9,-1.6,0.9,
COc1ccc(C2CC(=O)C=C(Nc3ccc(Cl)cc3)C2)cc1 (stereo not drawn),-3.9,-7.9,-0.1,-0.8,nt,nt,
c1coc(CN2CCN(C3CCCCCC3)CC2)c1,73.6*,12.3,-0.1,1.1,-0.3,4.7,
COc1ccc(CN2CCN(Cc3ccccn3)CC2)c(OC)c1OC,58.7*,-7.3,0.0,-0.2,11.6,17.5,
N#Cc1ccc(-c2ccc(F)cc2)nc1SCC(=O)NC1CC1,51.8*,4.6,0.2,0.7,-3.1,2.6,
O=C(NCCNc1ncnc2sc3c(c12)CCCC3)c1ccccc1,11.8,10.6,0.2,-0.7,nt,nt,
CCOc1cc(CN2CCN(C3CCCCC3)CC2)ccc1OC,64.5*,-2.0,0.0,0.4,5.6,17.5,
C=CCc1cc(C)ccc1OCCOCCNCCN(C)C,51.4*,-4.0,-0.1,-0.1,7.2,19.8,
O=C(Cn1nnnc1CN1CCCCCC1)NC(c1cccnc1)C(F)(F)F (stereo not drawn),14.1,5.5,0.2,-0.4,nt,nt,
CC(=O)N1CCC(=NNc2nc3ccccc3[nH]2)CC1,82.1*,-25.6,-0.4,0.6,30.1*,49.8*,
CCOC(=O)c1cnn(-c2nc3ccccc3s2)c1N,-5.7,13.5,0.0,-0.5,nt,nt,
COc1ccc(CN2CCN(C(=O)c3ccc(F)cc3)CC2)cc1Br,51.4*,-1.1,-0.2,0.7,-1.6,10.3,
CC1CCc2nc(NC(=O)c3cc(Cl)sc3Cl)sc2C1 (stereo not drawn),2.3,-45.5,0.1,-0.6,nt,nt,
COc1ccc(C(CNCCC(=O)O)N(C)C)cc1 (stereo not drawn),55.1*,-4.7,0.5,-1.2,-0.9,-1.2,
COc1ccc(C(CC(=O)O)NC(=O)COc2ccccc2)cc1OC (stereo not drawn),-11.2,-4.8,0.1,-1.2,nt,nt,
O=[N+]([O-])c1ccccc1CN1CCN(C2CCCCCC2)CC1,74.9*,-0.3,0.1,0.3,22.5,4.0,
N#CC1=C(N)Oc2n[nH]c(-c3ccccn3)c2C1c1ccc([N+](=O)[O-])s1 (stereo not drawn),107.2*,8.9,-0.6,-1.7,117.1*,100.1*,
CC1CN(C2CCN(Cc3ccccc3[N+](=O)[O-])CC2)CC(C)O1 (stereo not drawn),65.9*,6.4,-0.1,1.0,-2.6,3.2,
COc1ccc2c(CNCc3ccccc3)c(C(=O)O)n(Cc3ccc(F)cc3)c2c1,16.7,7.0,0.3,-0.7,nt,nt,
COc1ccccc1OCC(=O)Nc1nccs1,3.6,15.1,-0.2,-8.1,nt,nt,
CC(NC(=O)CSc1nnc(-c2cccs2)n1N)C12CC3CC(CC(C3)C1)C2 (stereo not drawn),22.2,5.2,0.3,-0.9,nt,nt,
COc1ccc(CCNC(=O)c2ccc3c(=O)n(Cc4ccco4)c(=S)[nH]c3c2)cc1OC,-4.9,-8.2,-0.2,-0.6,nt,nt,
O=C(NC1CC1)c1cccnc1SCc1cccc(F)c1,9.8,3.0,1.0,-0.7,nt,nt,
O=C(c1ccccc1)N1CCN(C2CS(=O)(=O)CC2O)CC1 (stereo not drawn),80.8*,4.9,0.2,0.2,11.3,16.0,
SMILES,MITF primary,TEAD-YAP inh,FBW7 act,GPR151 ag,MITF inh conf,AlphaScreen intf2,others
O=C(Nc1nc(CC(=O)N2CCN(c3ccccc3F)CC2)cs1)NC1CCCC1,-0.4,1.8,-0.1,0.6,nt,nt,
Cc1ccc(Cn2nnc3c(=O)[nH]c(C4CCCN(C(=O)C(C)(C)C)C4)nc32)cc1 (stereo not drawn),66.8*,3.1,0.1,-1.1,1.2,9.1,
CCOC(=O)C1CCN(C(=O)C2CCN(Cc3cccc(OC)c3)CC2)CC1,52.1*,10.4,-0.1,1.1,6.2,6.5,
O=C(c1ccco1)N1CCN(Cc2ccc3c(c2)OCO3)CC1,62.1*,-2.8,0.2,-1.4,3.1,-4.5,
O=C(c1cccc(F)c1)N1CCN(Cc2ccc(F)cc2)CC1,65.8*,-2.5,-0.1,0.1,-5.1,2.1,
CCNCC(=O)c1[nH]c(C)c(C(C)=O)c1C,51.4*,6.4,-0.4,-0.1,-3.9,-3.5,
O=C(O)CNC(=O)CN=Cc1c(O)c2ccccc2oc1=O,10.7,-3.0,0.1,0.6,nt,nt,
COCCNC(=S)NNC(=O)c1cc(Cl)ccc1OC,63.0*,-5.7,0.1,-1.0,11.9,14.2,
CN1CCC(Oc2ccnc(C(=O)Nc3ccc4[nH]ncc4c3)c2)CC1,10.5,10.4,0.8,-1.1,nt,nt,
CSc1ccc(CN2CCc3nnc(CNC(=O)C4CCC(=O)N4)n3CC2)cc1 (stereo not drawn),-8.8,-0.3,-0.1,-0.2,nt,nt,
O=S(=O)(c1ccc(Cl)cc1)N1CCN(Cc2ccc(F)cc2)CC1,0.5,-3.2,-0.1,1.3,nt,nt,
O=C1c2ccc(-c3nc4ccccc4c(=O)o3)cc2C(=O)N1c1ncc([N+](=O)[O-])s1,55.6*,1.1,0.2,0.7,-9.7,-7.2,
c1ccc(CN2CCN(Cc3ccncc3)CC2)cc1,79.6*,6.4,0.1,-0.4,-8.2,-0.5,
Clc1ccc(-c2cnc3ccc(NCc4ccc5c(c4)OCO5)nn23)cc1,0.0,-8.6,0.7,-0.6,nt,nt,
Cc1ccnc(Nc2ccc(NCCNC(=O)c3ccc(F)cc3Cl)nn2)c1,80.5*,3.5,-1.2,-0.4,43.2*,82.7*,
O=C1CCC(C(=O)OCC(=O)Nc2ccc(Oc3ccccc3)cc2)=NN1,8.4,-2.7,0.0,-0.2,nt,nt,
CCc1ccccc1NS(=O)(=O)c1cc2[nH]c(=O)c(=O)[nH]c2cc1C,-5.9,1.2,0.0,-0.8,nt,nt,
CSc1ccc(Cn2nnc(C(=O)NCc3ccccc3Cl)c2N)cc1,17.8,-3.5,0.2,0.6,nt,nt,
c1ccc(-n2cnc3c(Nc4ccc5c(c4)OCO5)nc(Nc4ccncn4)nc32)cc1,-3.1,-39.3,0.0,0.4,nt,nt,
COc1ccc(CN2CCN(Cc3ccc4c(c3)OCO4)CC2)cc1,64.1*,-2.6,-0.1,0.2,13.8,12.7,
Cc1cc(C(C)(C)C)ccc1OCCN(C)C,83.7*,2.4,-0.2,2.0,25.3,9.5,
Cc1c(N2CCN(CC3CCCCO3)C2=O)cccc1C(F)(F)F (stereo not drawn),-0.8,0.6,-0.1,0.2,nt,nt,
Cc1cccc(NC(=O)c2nnn(Cc3ccc(C(C)C)cc3)c2N)c1,-5.7,3.5,0.1,1.7,nt,nt,
OC1CCC(c2ccc(F)cc2)CC1 (stereo not drawn),-7.5,2.4,0.1,-0.4,nt,nt,
CC12CCC(C(=O)N(NC(=O)CCc3ccccc3)C1=O)C2(C)C (stereo not drawn),65.3*,12.4,-0.1,2.7,-3.8,10.5,
O=C(NCCCn1ccnc1)C(=O)NCC1OCCCN1S(=O)(=O)c1ccccc1 (stereo not drawn),65.6*,-2.4,-1.5,2.9,34.6*,44.9*,
CN(C)CCS(=O)c1cc(-c2cn[nH]c2)ccc1NC(=O)[C@@H]1Cc2cc(F)ccc2CN1 (stereo partly drawn),74.9*!,0.7,1.9*!,-0.1,68.4*,7.7,AS interf DR=>6.48
